Inconclusive results are not listed. Entries that show only a call come without a potency. Values without a mark were called inactive. Active and inactive are the calls of the source. Calls follow the shape of the dose curve; as a rule, active = well fitted inhibition curve with a large enough effect in the repeat runs; inconclusive = weak or mixed curves; inactive = flat fitted curve, though single readings scatter.
Potency is read from the fitted curve at half-maximal effect.

Sequence of Voltage-gated inwardly rectifying potassium channel KCNH2 (Homo sapiens) (Q12809 whole entry, looked up): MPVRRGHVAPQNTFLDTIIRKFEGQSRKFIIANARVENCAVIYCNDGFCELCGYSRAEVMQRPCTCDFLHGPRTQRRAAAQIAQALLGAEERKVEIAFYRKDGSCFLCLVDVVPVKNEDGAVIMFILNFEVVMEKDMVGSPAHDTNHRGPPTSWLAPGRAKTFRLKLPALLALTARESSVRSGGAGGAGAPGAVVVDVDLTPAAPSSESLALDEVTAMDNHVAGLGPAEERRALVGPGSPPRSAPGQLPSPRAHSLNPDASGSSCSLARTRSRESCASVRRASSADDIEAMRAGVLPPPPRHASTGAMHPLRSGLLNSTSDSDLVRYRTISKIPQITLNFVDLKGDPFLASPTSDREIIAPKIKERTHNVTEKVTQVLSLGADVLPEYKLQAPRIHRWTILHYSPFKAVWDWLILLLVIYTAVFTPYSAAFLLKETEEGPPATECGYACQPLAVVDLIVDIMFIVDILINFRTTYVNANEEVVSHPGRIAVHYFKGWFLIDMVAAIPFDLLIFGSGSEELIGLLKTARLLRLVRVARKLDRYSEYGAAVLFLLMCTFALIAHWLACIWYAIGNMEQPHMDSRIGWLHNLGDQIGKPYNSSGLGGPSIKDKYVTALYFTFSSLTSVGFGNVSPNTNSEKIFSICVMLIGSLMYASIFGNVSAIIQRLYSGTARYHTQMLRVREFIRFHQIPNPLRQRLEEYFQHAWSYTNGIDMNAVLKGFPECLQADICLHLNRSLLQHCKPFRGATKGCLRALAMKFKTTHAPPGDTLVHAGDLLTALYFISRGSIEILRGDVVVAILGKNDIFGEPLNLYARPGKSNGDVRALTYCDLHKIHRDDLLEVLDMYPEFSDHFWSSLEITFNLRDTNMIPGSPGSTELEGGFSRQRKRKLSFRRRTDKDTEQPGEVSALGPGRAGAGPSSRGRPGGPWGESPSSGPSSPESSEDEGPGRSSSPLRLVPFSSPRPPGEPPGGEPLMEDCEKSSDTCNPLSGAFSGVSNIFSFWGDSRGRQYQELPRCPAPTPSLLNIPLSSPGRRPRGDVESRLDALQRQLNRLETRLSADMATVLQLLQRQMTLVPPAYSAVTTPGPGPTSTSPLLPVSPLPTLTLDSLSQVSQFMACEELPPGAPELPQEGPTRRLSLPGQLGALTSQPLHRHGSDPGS

This test addresses Voltage-gated inwardly rectifying potassium channel KCNH2 (Homo sapiens) (UniProt Q12809). The test is described as follows: Human Ether-a-go-go-Related Gene (hERG) channel small molecule antagonists: fluorescence cell-based qHTS assay (AID 1671200). Also: nearly all actives have a fitted effect of over 50% in size. The following applies: hERG-U2OS cells, FluxOR thallium flux fluorescence; series mostly up to 76.8 µM; activity change, negative = inhibition: at the top concentration. The text has this: National Center for Advancing Translational Sciences [NCATS]
U.S. Environmental Protection Agency [EPA]
National Institutes of Environmental Health Sciences [NIEHS]
National Toxicology Program [NTP]
U.S. Food and Drug Administration [FDA]
Mutations in the hERG channel cause Long QT (LQT) syndrome. LQT syndrome is a cardiac disorder which can cause ventricle arrhythmia and sudden death. Additionally, compounds which block the hERG channel can cause acquired LQT syndrome. Several FDA approved drugs have been removed from the market due to their hERG blocking activity. A cell-based hERG channel inhibition assay can be used to screen chemical compounds that inhibit hERG channel. This assay measures hERG channel activity using thallium ions as surrogate ions to measure potassium into the cells.
Tox21 Assay Protocol Summary:
hERG-U2OS cells were resuspended in culture medium and dispensed into 1536-well, black wall/clear-bottom plates at 1000cells/well/3uL using a Multidrop Combi dispenser (Thermo Fisher, Waltham, MA). After plates were incubated at 37 C overnight, 3 uL of Loading Buffer provided by FluxOR II Potassium Ion Channel Assay kit (Thermo, Carlsbad, CA) was added to each well. The assay plates were then incubated at room temperature in the dark for 1h. […] After the assay plates were incubated at room temperature for 10 min, 1 uL of Stimulus Buffer provided by FluxOR II Potassium Ion Channel Assay kit was added into each well and fluorescence intensity (480nm excitation/540nm emission) was continuously measured for 2 min at 1 second intervals using a Functional Drug Screening System (FDSS) 7000EX kinetic plate reader (Hamamatsu, Japan).
(In general: Block of hERG is tested as a sign of cardiac risk.)
On to `C=CC(=O)OCCCCCCCC(C)C`, for which the Potency entry is “inactive”.

Turning to `CC(=O)[C@@]1(O)CC[C@H]2[C@@H]3CCC4=CC(=O)CC[C@]4(C)[C@H]3CC[C@@]21C`, the Potency result is “inactive”. Same read-out and setting: with `CC1Cc2ccccc2N1NC(=O)c1ccc(Cl)c(S(N)(=O)=O)c1` (stereo not given) the entry was “inactive”. The same measure, in the same setting: the value for `CC(=O)Nc1ccc(C(=O)O)cc1` was “inactive”. Still for that read-out and setting: the value for `CC(C)n1c(/C=C/[C@@H](O)C[C@@H](O)CC(=O)O)c(-c2ccc(F)cc2)c2ccccc21` was “inactive”. `Cc1cc(Cc2ccc(N)c(C)c2)ccc1N`: the Potency result is “inactive”. Turning to `Nc1cc(-c2ccncc2)c[nH]c1=O`, the Potency result is “inactive”. As to `CCOC(=O)C1OC1c1ccccc1` (stereo not given), the Potency result was “inactive”. Same read-out and setting: with `NCCNCCNCCNCCN` the entry was “inactive”; with `OC[C@@H](O)[C@H](O)[C@H](O)[C@@H](O)CO`, “inactive”; with `Oc1ccc(OCc2ccccc2)cc1`, “inactive”. Consider `CC1COc2ccccc2N1C(=O)C(Cl)Cl` (stereo not given), for which the Potency entry is “inactive”. Regarding `CC1CC(OC(=O)c2ccccc2O)CC(C)(C)C1` (stereo not given), the “activity change, negative = inhibition” value was -9.51%. Take `O=C(O)c1ccc([N+](=O)[O-])cc1`: the Potency entry is “inactive”. Same read-out and setting: with `ClC1=C(Cl)C(Cl)(Cl)C(Cl)=C1Cl` the entry was “inactive”; with `CC(C)(C)C(=O)C1C(=O)c2ccccc2C1=O`, “inactive”. For `C[C@@H]1O[C@@H](OC[C@H]2O[C@@H](Oc3c(-c4ccc(O)c(O)c4)oc4cc(O)cc(O)c4c3=O)[C@H](O)[C@@H](O)[C@@H]2O)[C@H](O)[C@H](O)[C@H]1O`, the Potency entry is “inactive”.

Consider `O=[N+]([O-])C(CO)(CO)CO`, for which the Potency result is “inactive”. Same read-out and setting: the value for `CCCCCCCCCCCCOCC1CO1` (stereo not given) was “inactive”. As for `Oc1c(Cl)cc(Cl)c(Cl)c1Cl`, the Potency entry was “inactive”. Take `Clc1cc(Cl)c(Cl)cc1Cl`: the Potency result was “inactive”. In the case of `NS(=O)(=O)c1cc2c(cc1Cl)NC=NS2(=O)=O`, the Potency result was “inactive”. `COC(=O)c1ccccc1O`: the Potency entry was “inactive”. Still for that read-out and setting: with `CN(C)c1ccc(C(=N)c2ccc(N(C)C)cc2)cc1` the figure was 48.4 µM (active); with `S=c1nc[nH]c2nc[nH]c12`, “inactive”. Still for that read-out and setting: with `CCCCCCOC(C)=O` the entry was “inactive”; with `CC(C)(CO)COC(=O)C(C)(C)CO`, “inactive”.

Regarding `CC1=CC[C@H]2C[C@@H]1C2(C)C`, the Potency result was “inactive”. Still for that read-out and setting: the value for `COCC(C)O` (stereo not given) was “inactive”; that for `O=S(=O)(O)c1cc(S(=O)(=O)O)c2c(N=Nc3ccccc3)c(O)ccc2c1` was “inactive”. Still for that read-out and setting: the value for `O=c1c(-c2ccc(O)cc2)coc2cc(O)ccc12` was “inactive”. For `O=[N+]([O-])c1cc(N(CCO)CCO)ccc1NCCO`, the Potency result is “inactive”.

Regarding `CC1=C(CC(=O)O)c2cc(F)ccc2/C1=C\c1ccc(S(C)=O)cc1` (stereo not given), the Potency result is “inactive”. Take `CCCCC/C=C\C/C=C\CCCCCCCC(=O)OC`: the “activity change, negative = inhibition” value is -2.53%.

Regarding `Cn1c([N+](=O)[O-])cnc1COC(N)=O`, the Potency entry is “inactive”. For the molecule `Nc1nc2ncc(CNc3ccc(C(=O)N[C@@H](CCC(=O)O)C(=O)O)cc3)nc2c(=O)[nH]1`, the Potency entry is “inactive”. Regarding `C=C(C)C(=O)OCCCCCC`, the Potency entry was “inactive”. Consider `CCC(C)C=O` (stereo not given), for which the Potency result is “inactive”. The same measure, in the same setting: the value for `O=C1CCCCC1` was “inactive”; that for `OC1CCCC1` was “inactive”.

Source of the values: PubChem BioAssay (Tox21).
